Common to all, as to design: scale not given: direction of the effect not stated beside the values
Assay [1] concerns the target Protein translocase subunit SecA (Escherichia coli (strain K12)) (UniProt P10408). Description: Assay to Identify E. coli SecA ATPase Inhibitors. It counts as functional. The settings on record: 30 µM.
In assay [2] the target is T1, Ubiquitin-activating enzyme e1, putative (Leishmania donovani (strain BPK282A1)) (UniProt E9BSI1).
T1 sequence (whole entry): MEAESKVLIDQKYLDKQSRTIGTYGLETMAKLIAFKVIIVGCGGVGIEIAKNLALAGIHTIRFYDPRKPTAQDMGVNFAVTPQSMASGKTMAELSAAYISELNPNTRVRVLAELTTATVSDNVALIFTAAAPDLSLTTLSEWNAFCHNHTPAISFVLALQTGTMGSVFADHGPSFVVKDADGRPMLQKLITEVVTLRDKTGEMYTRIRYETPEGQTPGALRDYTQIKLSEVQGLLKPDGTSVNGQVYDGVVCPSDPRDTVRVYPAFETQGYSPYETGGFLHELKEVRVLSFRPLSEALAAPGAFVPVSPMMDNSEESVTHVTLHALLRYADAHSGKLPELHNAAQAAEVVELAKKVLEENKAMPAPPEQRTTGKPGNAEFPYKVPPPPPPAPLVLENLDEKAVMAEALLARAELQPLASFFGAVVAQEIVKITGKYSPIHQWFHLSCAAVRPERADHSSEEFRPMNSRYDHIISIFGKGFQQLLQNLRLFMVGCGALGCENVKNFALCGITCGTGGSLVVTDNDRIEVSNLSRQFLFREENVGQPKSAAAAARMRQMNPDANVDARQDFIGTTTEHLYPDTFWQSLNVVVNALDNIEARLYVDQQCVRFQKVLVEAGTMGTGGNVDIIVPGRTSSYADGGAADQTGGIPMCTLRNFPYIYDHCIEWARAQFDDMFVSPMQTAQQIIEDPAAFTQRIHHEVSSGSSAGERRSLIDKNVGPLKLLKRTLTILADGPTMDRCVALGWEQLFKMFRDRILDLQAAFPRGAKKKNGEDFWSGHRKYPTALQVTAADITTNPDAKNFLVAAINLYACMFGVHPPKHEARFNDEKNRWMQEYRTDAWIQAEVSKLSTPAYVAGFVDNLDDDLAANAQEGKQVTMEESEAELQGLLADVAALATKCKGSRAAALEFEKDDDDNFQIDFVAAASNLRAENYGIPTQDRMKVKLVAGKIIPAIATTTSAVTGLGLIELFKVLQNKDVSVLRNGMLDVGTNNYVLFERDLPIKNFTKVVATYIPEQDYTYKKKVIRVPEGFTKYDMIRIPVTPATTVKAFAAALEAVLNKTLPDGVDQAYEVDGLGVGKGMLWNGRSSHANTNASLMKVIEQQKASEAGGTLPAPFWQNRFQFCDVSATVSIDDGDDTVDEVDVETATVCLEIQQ
The experiment in a line: Leishmania donovani Ubiquitin Activating Enzyme (LdE1). The class given is functional. The conditions noted are these: 30 µM.

For assay [3], the target named is AMP-activated protein kinase, AMPK (Homo sapiens) (UniProt P54646+O43741+P54619+Q9UGJ0+Q9Y478+Q13131+Q9UGI9). The experiment in a line: AMP-dependent Kinase enzyme assay. An in vitro enzyme assay that detects ADP turnover that is directly proportional to AMPK activity. This uses naive AMPK that is activated during the assay with MK-8722. It counts as functional. The settings on record: 30 µM.

The target of assay [4] is Sialic acid-binding Ig-like lectin 9 (Homo sapiens) (UniProt Q9Y336). The experiment in a line: Hs-Siglec9 ALPHAscreen SOP 20170721. The conditions noted are these: 10 µM.
Sequence of Sialic acid-binding Ig-like lectin 9 (Homo sapiens) (Q9Y336 whole entry): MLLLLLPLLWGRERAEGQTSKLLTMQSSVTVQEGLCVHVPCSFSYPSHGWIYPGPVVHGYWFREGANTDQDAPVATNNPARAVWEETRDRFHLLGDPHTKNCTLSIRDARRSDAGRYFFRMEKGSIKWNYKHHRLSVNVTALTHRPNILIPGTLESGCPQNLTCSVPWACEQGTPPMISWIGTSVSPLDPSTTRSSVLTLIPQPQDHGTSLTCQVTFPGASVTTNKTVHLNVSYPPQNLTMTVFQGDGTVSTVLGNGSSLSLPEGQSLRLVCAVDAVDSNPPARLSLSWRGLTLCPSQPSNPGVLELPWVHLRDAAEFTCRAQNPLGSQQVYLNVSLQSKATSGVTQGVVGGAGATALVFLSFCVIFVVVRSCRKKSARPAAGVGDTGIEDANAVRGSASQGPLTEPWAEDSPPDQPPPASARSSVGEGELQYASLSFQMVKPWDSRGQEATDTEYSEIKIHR
Another assay relates to Trypanosoma cruzi. Description: Trypanosoma cruzi phosphomannomutase and mannose-1-phosphate guanylyltransferase assay. The class given is functional. The settings on record: 10 µM.
The target in assay [5] is T2, Arginase-2, mitochondrial (Homo sapiens) (UniProt P78540).
T2 sequence (whole entry): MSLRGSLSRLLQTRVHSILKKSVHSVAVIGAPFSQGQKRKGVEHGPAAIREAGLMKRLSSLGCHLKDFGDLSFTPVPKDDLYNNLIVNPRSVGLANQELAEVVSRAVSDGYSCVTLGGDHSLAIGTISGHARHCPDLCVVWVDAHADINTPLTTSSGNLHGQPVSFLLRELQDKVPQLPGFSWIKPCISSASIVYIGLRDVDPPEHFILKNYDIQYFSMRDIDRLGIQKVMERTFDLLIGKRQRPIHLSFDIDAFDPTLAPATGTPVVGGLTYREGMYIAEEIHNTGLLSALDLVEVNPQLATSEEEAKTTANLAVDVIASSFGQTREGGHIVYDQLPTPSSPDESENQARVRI
Description: in vitro enzyme assay to detect the production of urea directly proportional to the activity of Arginase II. Note: in the data most compounds retested in dose-response had high values. It counts as functional. The conditions noted are these: 33.3 µM.

The target in assay [6] is T3, Proteasome subunit beta (Trypanosoma cruzi) (UniProt O96673).
T3 sequence (whole entry): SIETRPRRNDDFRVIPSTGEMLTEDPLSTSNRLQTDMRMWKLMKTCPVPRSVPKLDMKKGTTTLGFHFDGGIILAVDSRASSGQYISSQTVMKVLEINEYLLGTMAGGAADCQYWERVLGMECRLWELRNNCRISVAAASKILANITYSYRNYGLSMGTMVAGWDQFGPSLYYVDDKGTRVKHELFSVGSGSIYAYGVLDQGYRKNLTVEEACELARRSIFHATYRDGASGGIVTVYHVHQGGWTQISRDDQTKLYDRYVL
The experiment in a line: Trypanosoma cruzi proteasome chymotrypsin-like activity (TcProtChymo) assay. Note: in the data most compounds retested in dose-response had high values. The class given is functional. The settings on record: 9.37 µM.

For the next assay, the species on record is Homo sapiens. The experiment in a line: To identify inhibition of the IFN signalling (Jak-Stat) pathway via expression of an eGFP reporter gene under the control of an IFN-stimulated response element (ISRE) containing MxA promoter. It counts as functional. The settings on record: 30 µM. Background: A reporter such as luciferase makes a cellular process visible.

Assay [7] concerns the target T4, Tyrosyl-tRNA synthetase, putative (Trypanosoma cruzi (strain CL Brener)) (UniProt Q4DSP6).
T4 sequence (whole entry): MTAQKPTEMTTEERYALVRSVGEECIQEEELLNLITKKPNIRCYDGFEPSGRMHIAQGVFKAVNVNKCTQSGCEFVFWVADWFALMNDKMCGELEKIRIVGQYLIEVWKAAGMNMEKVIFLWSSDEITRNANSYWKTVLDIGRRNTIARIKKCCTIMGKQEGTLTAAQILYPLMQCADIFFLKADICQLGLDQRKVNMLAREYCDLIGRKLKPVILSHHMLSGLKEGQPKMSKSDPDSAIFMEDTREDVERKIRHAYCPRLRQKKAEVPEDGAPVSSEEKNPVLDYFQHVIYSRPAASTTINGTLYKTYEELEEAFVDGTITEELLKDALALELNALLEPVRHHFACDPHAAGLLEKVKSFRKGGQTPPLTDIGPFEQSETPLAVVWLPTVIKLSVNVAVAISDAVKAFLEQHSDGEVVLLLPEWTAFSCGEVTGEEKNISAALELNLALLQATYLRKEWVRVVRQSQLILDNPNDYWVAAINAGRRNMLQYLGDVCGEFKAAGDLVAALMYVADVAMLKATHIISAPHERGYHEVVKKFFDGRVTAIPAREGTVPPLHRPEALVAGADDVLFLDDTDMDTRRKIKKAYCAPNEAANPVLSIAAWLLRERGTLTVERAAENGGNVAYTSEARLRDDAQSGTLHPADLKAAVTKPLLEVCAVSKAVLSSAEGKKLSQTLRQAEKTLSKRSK
Description: Trypanosoma cruzi tyrosyl tRNA synthetase (TcYRS) _High Tyrosine SOP. Note: in the data most compounds retested in dose-response had high values. It counts as functional. The settings on record: 30 µM.

For assay [8], the target named is T4, Tyrosyl-tRNA synthetase, putative (Trypanosoma cruzi (strain CL Brener)). The experiment in a line: Trypanosoma cruzi tyrosyl tRNA synthetase (TcYRS) SOP. It counts as functional. The conditions noted are these: 30 µM.
The target in assay [9] is Chromo domain-containing protein 1 (Saccharomyces cerevisiae (strain ATCC 204508 / S288c) (Baker's yeast)) (UniProt P32657). The experiment in a line: ScCHD-1 Enzyme Inhibition Assay. Note: in the data most compounds retested in dose-response had high values. The class given is functional. The conditions noted are these: 30 µM.
Sequence of Chromo domain-containing protein 1 (Saccharomyces cerevisiae (strain ATCC 204508 / S288c) (Baker's yeast)) (P32657 whole entry, the tested form may be a part): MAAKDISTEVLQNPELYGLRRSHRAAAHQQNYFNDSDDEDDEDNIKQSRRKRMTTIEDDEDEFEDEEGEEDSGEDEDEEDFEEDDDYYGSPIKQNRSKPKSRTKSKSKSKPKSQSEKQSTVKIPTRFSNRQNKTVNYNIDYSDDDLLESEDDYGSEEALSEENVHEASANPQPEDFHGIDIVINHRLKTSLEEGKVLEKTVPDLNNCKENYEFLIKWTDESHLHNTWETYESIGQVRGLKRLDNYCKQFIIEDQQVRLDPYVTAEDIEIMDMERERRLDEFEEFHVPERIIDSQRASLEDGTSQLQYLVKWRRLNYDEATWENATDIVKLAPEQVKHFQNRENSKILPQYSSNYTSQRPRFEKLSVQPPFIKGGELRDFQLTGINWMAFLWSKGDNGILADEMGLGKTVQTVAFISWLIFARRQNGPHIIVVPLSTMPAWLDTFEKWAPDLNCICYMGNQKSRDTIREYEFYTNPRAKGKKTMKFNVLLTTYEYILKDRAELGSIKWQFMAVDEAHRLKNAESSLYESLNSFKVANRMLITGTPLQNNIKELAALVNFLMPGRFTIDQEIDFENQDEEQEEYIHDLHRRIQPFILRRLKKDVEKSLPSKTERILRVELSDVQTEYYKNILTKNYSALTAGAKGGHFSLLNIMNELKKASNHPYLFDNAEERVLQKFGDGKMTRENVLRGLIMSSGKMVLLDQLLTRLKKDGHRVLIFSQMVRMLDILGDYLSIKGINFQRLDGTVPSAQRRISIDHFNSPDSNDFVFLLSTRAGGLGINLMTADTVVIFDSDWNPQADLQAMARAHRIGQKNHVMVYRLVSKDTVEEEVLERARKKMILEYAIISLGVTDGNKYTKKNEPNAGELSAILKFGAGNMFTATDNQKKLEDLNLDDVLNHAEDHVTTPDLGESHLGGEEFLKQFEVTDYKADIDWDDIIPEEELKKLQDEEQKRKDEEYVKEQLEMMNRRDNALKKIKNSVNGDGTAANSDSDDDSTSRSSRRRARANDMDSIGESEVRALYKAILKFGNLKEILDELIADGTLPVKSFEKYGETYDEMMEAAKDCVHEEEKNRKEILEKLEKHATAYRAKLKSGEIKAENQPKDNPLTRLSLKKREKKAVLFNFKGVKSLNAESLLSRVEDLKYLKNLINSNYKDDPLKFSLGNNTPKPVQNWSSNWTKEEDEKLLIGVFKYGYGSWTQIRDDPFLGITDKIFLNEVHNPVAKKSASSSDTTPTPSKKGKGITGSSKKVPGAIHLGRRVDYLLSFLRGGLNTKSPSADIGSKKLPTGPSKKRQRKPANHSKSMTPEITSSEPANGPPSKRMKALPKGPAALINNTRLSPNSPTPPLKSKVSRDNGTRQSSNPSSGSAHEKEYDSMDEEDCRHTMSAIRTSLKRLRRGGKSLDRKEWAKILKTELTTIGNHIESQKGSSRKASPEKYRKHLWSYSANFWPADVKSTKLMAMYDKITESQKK

Molecules are shown by their SMILES. For some assays here: Entries with a potency or affinity are not part of this list.

Sequence of Protein translocase subunit SecA (Escherichia coli (strain K12)) (P10408 whole entry): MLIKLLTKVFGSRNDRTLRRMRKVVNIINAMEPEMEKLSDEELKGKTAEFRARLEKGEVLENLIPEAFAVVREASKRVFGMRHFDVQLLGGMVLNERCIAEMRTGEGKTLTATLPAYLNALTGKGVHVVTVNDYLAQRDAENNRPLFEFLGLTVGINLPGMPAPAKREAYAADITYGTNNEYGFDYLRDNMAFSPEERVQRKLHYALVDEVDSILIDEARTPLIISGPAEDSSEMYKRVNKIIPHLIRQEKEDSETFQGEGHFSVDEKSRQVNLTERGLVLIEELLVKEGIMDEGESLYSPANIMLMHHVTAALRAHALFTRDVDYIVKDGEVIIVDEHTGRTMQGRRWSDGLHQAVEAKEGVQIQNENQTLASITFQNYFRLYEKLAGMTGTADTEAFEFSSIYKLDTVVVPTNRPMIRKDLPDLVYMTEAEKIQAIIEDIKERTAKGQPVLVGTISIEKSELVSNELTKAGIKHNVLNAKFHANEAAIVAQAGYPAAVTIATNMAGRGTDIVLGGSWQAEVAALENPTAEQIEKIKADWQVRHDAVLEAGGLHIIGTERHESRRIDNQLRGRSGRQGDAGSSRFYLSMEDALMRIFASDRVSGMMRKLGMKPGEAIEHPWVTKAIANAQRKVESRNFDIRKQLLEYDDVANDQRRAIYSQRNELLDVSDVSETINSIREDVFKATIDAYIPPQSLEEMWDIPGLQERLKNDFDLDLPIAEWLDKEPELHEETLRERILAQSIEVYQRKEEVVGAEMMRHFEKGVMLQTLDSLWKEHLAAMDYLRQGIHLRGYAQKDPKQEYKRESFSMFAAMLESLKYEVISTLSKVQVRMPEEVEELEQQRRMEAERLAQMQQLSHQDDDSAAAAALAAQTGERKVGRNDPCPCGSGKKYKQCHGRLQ

`CN(CC1CCCO1)C1CCN(CCc2ccccn2)CC1` (stereo not given): the Percent Effect in [1] is -1.45%; in assay [2], 0%; in [3], -5.1%; in assay [4], 7.51%; in the assay with Trypanosoma cruzi, -1.95%; in assay [5], 0.924%. For the same compound, the Percent Effect in [6] is -0.898%; in the assay filed under Homo sapiens it was 7.31%; in assay [7], 3.96%; in assay [8] it was 1.22%; in assay [9] it was 8.88%.

For the compound `O=C(CCc1nc2cccnc2[nH]1)Nc1cccnc1`, the Percent Effect in assay [1] was -3.23%; in [2], 22.7%; in assay [3] it was -1.32%; in assay [4], 1.96%; in the assay with Trypanosoma cruzi, 3.14%; in assay [5], -2.29%. The Percent Effect was 14.1% in [6]; -1.85% in the assay listed under Homo sapiens; 2.12% in assay [7]; 20.5% in [8]; -7.05% in assay [9].

`c1ccc(-c2cc(CN3CCC(c4ccn[nH]4)CC3)on2)cc1`: the Percent Effect in [1] was -3.15%; in assay [2], -2.7%; in assay [3], -3.14%; in assay [4], 8.25%; in the assay with Trypanosoma cruzi it was -1.54%; in assay [5] it was -0.952%. Moreover, the Percent Effect is 17.2% in assay [6]; 42.5% in the assay filed under Homo sapiens; 0.529% in [7]; 7.32% in assay [8]; -3.02% in assay [9].

Consider `Cc1ccoc1C(=O)N1CC[C@H]2OCC[C@@]2(COCc2ccncc2)C1`, for which the Percent Effect in assay [1] is -0.155%; in assay [2] it was 15.6%; in assay [3], 3.21%; in assay [4] it was 3.48%; in the assay on Trypanosoma cruzi, 2.07%; in [5], 7.1%. Moreover, the Percent Effect was 17.2% in assay [6]; 23.7% in the assay filed under Homo sapiens; 7.41% in [7]; 16.7% in assay [8]; -9.72% in assay [9].

For the compound `O=C(Cn1nc(-c2cccs2)ccc1=O)N1CCCCCC1`, the Percent Effect in [1] was -3.74%; in assay [2] it was -1.33%; in assay [3], 5.86%; in assay [4] it was 8.95%; in the assay with Trypanosoma cruzi it was 1.77%; in [5] it was -10.4%. Also, the Percent Effect in assay [6] is 7.21%; in the assay filed under Homo sapiens, 9%; in [7], 1.06%; in assay [8] it was 7.69%; in assay [9], -3.49%.

Consider `COc1ccc(CNCC2CC2)cc1F`, for which the Percent Effect was -3.45% in assay [1]; 0% in [2]; 3.06% in assay [3]; 6.66% in assay [4]; 1.56% with Trypanosoma cruzi; -1.67% in assay [5]. Besides, the Percent Effect in assay [6] is 3.47%; in the assay filed under Homo sapiens, -5.14%; in assay [7], 4.95%; in [8], 3.66%; in [9], -2.56%.

With `CC(C)c1nc2n(n1)CC(NCc1ccncc1)CC2` (stereo not given), the Percent Effect is -3.2% in assay [1]; 5.26% in assay [2]; -3.06% in assay [3]; -0.0553% in [4]; 2.63% in the assay with Trypanosoma cruzi; -5.92% in [5]. For the same compound, the Percent Effect in assay [6] was 4.12%; in the assay filed under Homo sapiens, 3.22%; in assay [7], 2.13%; in assay [8], 5.2%; in assay [9], -1.54%.

Consider `Cc1cn2c(n1)CCC(NC(=O)c1cnc(C)nc1C(C)C)C2` (stereo not given), for which the Percent Effect in [1] was -4.68%; in [2], 10.4%; in assay [3], -12.2%; in [4], 12.9%; with Trypanosoma cruzi, 3.23%; in assay [5], 1.9%. Further, the Percent Effect was 3.48% in assay [6]; 1.24% in the assay filed under Homo sapiens; 10.5% in assay [7]; 18.8% in [8]; -16.9% in assay [9].

Take `Cc1noc(C)c1C1CCCN1C(=O)CN1CC2(CCNCC2)OC1=O` (stereo not given): the Percent Effect is -6.39% in [1]; 0% in [2]; 4.75% in assay [3]; 9.41% in assay [4]; -1.35% in the assay on Trypanosoma cruzi; -3.81% in assay [5]. Besides, the Percent Effect was 6.9% in assay [6]; -4.21% in the assay listed under Homo sapiens; 3.7% in [7]; 0% in assay [8]; -4.34% in assay [9].

Consider `O=C(Nc1nc2c(s1)CN(S(=O)(=O)C1CC1)CC2)c1c(F)cccc1F`, for which the Percent Effect in [1] is -3.34%; in [2] it was 0%; in assay [3], 17.1%; in [4], -7.6%; in the assay on Trypanosoma cruzi, -4.11%; in assay [5], 2.27%. The Percent Effect in [6] is 9.41%; in the assay listed under Homo sapiens, 30.1%; in assay [7], 3.23%; in [8], 7.5%; in [9], -4.6%.

(Values after ChEMBL document CHEMBL3988442, “University of Dundee, Small-Polar-MMV Screening Library” (2021).)
